Laboratory results: the supplement of paper PMC10981050
Values joined by “and” are separate entries in the source; they are usually repeats but may differ in a detail not shown here. Identical values can stand only once. Counter-ions that a name gives are not always drawn.

What was measured:
Assay in all cases: cell viability relative to vehicle control; higher = less cytotoxic
Settings in all cases: 10 µM
K562 = test system: K562
How it was run: (§1)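 Each screen used CRISPR-edited mutant and wild-type clones from four leukaemia lines. Compounds were acoustically dispensed at a single 10 µM dose, and CellTiter-Glo luminescence was read after 48 h with the supernatant first removed. Viability was analysed in Genedata Screener and given as percent of the on-plate vehicle control.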

MARIMO = test system: MARIMO
How it was run: as §1

MOLM14 = test system: MOLM14
How it was run: as §1

OCI-AML2 = test system: OCI-AML2
How it was run: as §1

| Compound | cell viability (K562; SRSF2 genotype: SRSF2 P95H/wt) | cell viability (K562; SRSF2 genotype: SRSF2 wt/wt) [%] | cell viability (MARIMO; SRSF2 genotype: SRSF2 P95H/wt) [%] | cell viability (MARIMO; SRSF2 genotype: SRSF2 wt/wt) [%] | cell viability (MOLM14; SRSF2 genotype: SRSF2 P95H/wt) [%] | cell viability (MOLM14; SRSF2 genotype: SRSF2 wt/wt) [%] | cell viability (OCI-AML2; SRSF2 genotype: P95H/wt) [%] | cell viability (OCI-AML2; SRSF2 genotype: wt/wt) [%] |
| --- | --- | --- | --- | --- | --- | --- | --- | --- |
| COc1cc(Nc2ncc(F)c(Nc3ccc4c(n3)NC(=O)C(C)(C)O4)n2)cc(OC)c1OC [R406(free base)] | 95% and 101% | 104 | 72.2 | 85.1 | 25.2 | 16 | 42.1 | 56.3 |
| CC(C)=CCc1cc2c(cc1O)oc(=O)c1c3ccc(O)cc3oc21 [Psoralidin] | 98.2% and 95.7% | 95.2 | 98 | 106 | 115 | 107 | 98 | 98.9 |
| NCCc1c[nH]cn1 [Histamine] | 96.1% and 97.6% | 91.1 | 84 | 93 | 56 | 63.6 | 81.6 | 82.4 |
| Cn1cc(-c2ccc(S(=O)(=O)n3ccc(/C=C/C(=O)Nc4ccccc4N)c3)cc2)cn1 | 15% and 29.1% | 32 | 6.4 | 5.67 | 7.6 | 2.05 | 8.31 | 8.21 |
| O=c1cc(-c2ccc(O)c(O)c2)oc2cc(O)c([C@@H]3O[C@H](CO)[C@@H](O)[C@H](O)[C@H]3O)c(O)c12 [Homoorientin] | 90.2% and 85% | 84.1 | 83.8 | 90 | 83.2 | 90 | 86.7 | 88.7 |
| Cc1cc(C)c2c(c1)[C@@H](N(Cc1cc(C(F)(F)F)cc(C(F)(F)F)c1)c1nnn(C)n1)CCCN2C[C@H]1CC[C@H](C(=O)O)CC1 | 89% and 90.3% | 90.1 | 104 | 114 | 95.4 | 98.7 | 101 | 116 |
| c1cc2c(c3c1C[C@H]1c4cc5c(cc4CCN1C3)OCO5)OCO2 [Stylopine hydrochloride] | 90.4% and 91.9% | 91.4 | 97.7 | 96.3 | 88 | 94 | 92.8 | 97.5 |
| CCc1cncnc1N1CCN(Cc2nc3ccc(C(F)(F)F)cc3[nH]2)CC1 | 72.3% and 72.8% | 73.1 | 66.4 | 47.9 | 57.4 | 66.5 | 32.3 | 43.3 |
| CC1(N)CCN(c2cnc(-c3cccc(Cl)c3Cl)c(N)n2)CC1 [SHP099 hydrochloride] | 64.7% and 71.4% | 71.9 | 96 | 106 | 29.6 | 22.8 | 25.4 | 38.7 |
| COc1ccc(OC)c(C2C(C#N)=C(N)Oc3n[nH]c(-c4ccc5ccccc5c4)c32)c1 (stereo not given) | 104% and 111% | 105 | 98.9 | 99 | 98.7 | 102 | 105 | 106 |
| Cc1ccc(O)c([C@H](CCN(C(C)C)C(C)C)c2ccccc2)c1 [Tolterodine tartrate (Detrol LA)] | 80.3% and 94% | 87.2 | 75.7 | 81.6 | 70 | 83.4 | 88.6 | 84 |
| CNC(=O)[C@H](Cc1c[nH]c2ccccc12)NC(=O)[C@@H](CC(=O)NO)CC(C)C [Ilomastat (GM6001, Galardin)] | 101% and 105% | 95.8 | 95.7 | 97.5 | 88.2 | 97.8 | 113 | 112 |
| CCCCCCCCCCCCN1CCCCCC1=O [Laurocapram] | 82.4% and 87.5% | 93.1 | 80.5 | 86.3 | 80.8 | 90.8 | 70.4 | 73.7 |
| C[C@@H]1O[C@@H](O[C@@H]2[C@@H](O)[C@H](OCCc3ccc(O)c(O)c3)O[C@H](CO)[C@H]2OC(=O)/C=C/c2ccc(O)c(O)c2)[C@H](O)[C@H](O)[C@H]1O [Verbascoside] | 86.6% and 86% | 87.4 | 82.8 | 92.3 | 81.9 | 92.9 | 92.7 | 92.5 |
| COc1ccccc1OCC(O)COC(N)=O (stereo not given) [Methocarbamol (Robaxin)] | 99.3% and 104% | 107 | 94.9 | 106 | 109 | 104 | 98.4 | 106 |
| COc1ccc2c(c1)c(CC(=O)O)c(C)n2C(=O)c1ccc(Cl)cc1 [Indomethacin (Indocid, Indocin)] | 98.6% and 106% | 105 | 110 | 107 | 106 | 107 | 117 | 114 |
| CN1CCCC(n2nc(Cc3ccc(Cl)cc3)c3ccccc3c2=O)CC1 (stereo not given) [Azelastine hydrochloride (Astelin)] | 87% and 91% | 92.6 | 88.1 | 90.3 | 78.9 | 88.6 | 75.9 | 72.6 |
| CC(C)C[C@H](NP(=O)(O)O[C@@H]1O[C@@H](C)[C@H](O)[C@@H](O)[C@H]1O)C(=O)N[C@@H](Cc1c[nH]c2ccccc12)C(=O)O [Phosphoramidon Disodium Salt] | 104% and 101% | 92.3 | 101 | 106 | 95.5 | 104 | 98.6 | 96.9 |
| CCCCNc1ncc2c(-c3ccc(CN4CCN(C)CC4)cc3)cn([C@H]3CC[C@H](O)CC3)c2n1 | 5.45% and 6.26% | 6.13 | 8.07 | 5.67 | 0.26 | 0.23 | 1.56 | 5.54 |
| CC1(C)O[C@@H]2[C@@H](CO[C@@]3(COS(N)(=O)=O)OC(C)(C)O[C@@H]23)O1 [Topiramate] | 99.1% and 107% | 99.3 | 104 | 106 | 107 | 105 | 104 | 113 |

| Compound | cell viability (K562; SRSF2 genotype: SRSF2 P95H/wt) | cell viability (K562; SRSF2 genotype: SRSF2 wt/wt) [%] | cell viability (MARIMO; SRSF2 genotype: SRSF2 P95H/wt) [%] | cell viability (MARIMO; SRSF2 genotype: SRSF2 wt/wt) [%] | cell viability (MOLM14; SRSF2 genotype: SRSF2 P95H/wt) [%] | cell viability (MOLM14; SRSF2 genotype: SRSF2 wt/wt) [%] | cell viability (OCI-AML2; SRSF2 genotype: P95H/wt) [%] | cell viability (OCI-AML2; SRSF2 genotype: wt/wt) [%] |
| --- | --- | --- | --- | --- | --- | --- | --- | --- |
| COC(=O)CCC(=O)CN [Methyl Aminolevulinate Hydrochloride] | 94.6% and 91.5% | 99 | 92.2 | 94.4 | 95 | 97.2 | 93.9 | 102 |
| CN1CCN(Cc2ccc(NC(=O)Cc3ccc(Oc4cc(NC(=O)C5CC5)ncn4)cc3)cc2C(F)(F)F)CC1 | 30.9% and 36.5% | 23.8 | 4.48 | 2.16 | 1.39 | 0.45 | 1 | 5.81 |
| COc1ccc(/C=C/C(=O)C2(C(=O)/C=C/c3ccc(OC)c(OC)c3)CCCCC2)cc1OC | 5.82% and 13.9% | 10.6 | 2.25 | 2.73 | 0.4 | 0.31 | 0.35 | 0.43 |
| CCCCC(=O)O[C@H]1CC[C@H]2[C@@H]3CCc4cc(O)ccc4[C@H]3CC[C@]12C [Estradiol valerate] | 84.7% and 95.4% | 94.2 | 84.7 | 69.3 | 69.9 | 69.2 | 45 | 30.4 |
| NC(=O)OCC(COC(N)=O)c1ccccc1 [Felbamate] | 93% and 95% | 94.4 | 81.9 | 100 | 93.4 | 89.4 | 96.5 | 113 |
| CC1=C(/C=C/C(C)=C/C=C/C(C)=C/C=C/C=C(C)/C=C/C=C(C)/C=C/C2=C(C)C(=O)[C@@H](O)CC2(C)C)C(C)(C)C[C@H](O)C1=O [Astaxanthin] | 104% | 106 | 98.3 | 96.9 | 102 | 101 | 89.8 | 99.8 |
| C[C@H](NC(=O)C(=O)Nc1ccccc1C(C)(C)C)C(=O)N[C@@H](CC(=O)O)C(=O)COc1c(F)c(F)cc(F)c1F | 106% and 107% | 108 | 111 | 107 | 90.2 | 101 | 111 | 106 |
| Fc1ccc([C@@H]2CCNC[C@H]2COc2ccc3c(c2)OCO3)cc1 [Paroxetine mesylate] | 34.1% and 53.1% | 49.5 | 39 | 35.6 | 33.4 | 38.1 | 28.7 | 39.2 |
| CCCCCCCCCCCCCCCCCCCCCCCCCCCCO [1-Octacosanol] | 107% and 110% | 98.7 | 109 | 106 | 100 | 106 | 96.2 | 108 |
| O=C(NCCCNc1nc(Nc2cccc(NC(=O)N3CCCC3)c2)ncc1I)c1cccs1 | 62.4% and 86.2% | 74.4 | 56.6 | 56.7 | 11.1 | 6.15 | 12.4 | 20.6 |
| CC(C)(CO)C(O)C(=O)NCCC(=O)O [Calcium D-Panthotenate] | 95.3% and 94.5% | 95.3 | 95.1 | 105 | 96.8 | 97.2 | 95.4 | 94 |
| CN1CC(O)c2cc(N=NC(N)=O)c(O)cc21 (stereo not given) [Carbazochrome] | 98.5% and 95.6% | 89.4 | 99.4 | 94.8 | 95.7 | 101 | 98.8 | 95.4 |
| Cc1ccccc1C(=O)Nc1ccc(C(=O)N2CCCC(N(C)C)c3ccccc32)cc1 (stereo not given) [Mozavaptan] | 93.3% and 90.1% | 85 | 88.9 | 93.2 | 97.1 | 102 | 95.5 | 97.1 |
| CC(/C=C1\SC(=S)N(CC(=O)O)C1=O)=C\c1ccccc1 [Epalrestat] | 99.9% and 110% | 107 | 104 | 102 | 106 | 103 | 102 | 95.3 |
| O=c1[nH]cc(F)c(=O)[nH]1 [Adrucil (Fluorouracil)] | 92.3% and 90% | 74.5 | 68.5 | 67.4 | 37.5 | 26.1 | 49.1 | 55.1 |
| COCCc1ccc(OCC(O)CNC(C)C)cc1 (stereo not given) [Metoprolol tartrate] | 107% and 106% | 106 | 102 | 104 | 104 | 105 | 106 | 106 |
| CC[C@H]1OC(=O)[C@H](C)[C@@H](O[C@H]2C[C@@](C)(OC)[C@@H](O)[C@H](C)O2)[C@H](C)[C@@H](O[C@@H]2O[C@H](C)C[C@H](N(C)C)[C@H]2O)[C@](C)(O)C[C@@H](C)[C@@H]2N[C@@H](COCCOC)O[C@H]([C@H]2C)[C@]1(C)O [Dirithromycin] | 98.3% and 98% | 98.5 | 97.1 | 109 | 98.7 | 102 | 94.6 | 107 |
| C=C1CCC[C@]2(C)C=C3OC(=O)C(C)=C3C[C@@H]12 [Atractylenolide I] | 102% and 110% | 106 | 97.2 | 102 | 103 | 103 | 116 | 91.6 |
| CC1(C)CCC(CN2CCN(c3ccc(C(=O)NS(=O)(=O)c4ccc(NCC5CCOCC5)c([N+](=O)[O-])c4)c(Oc4cnc5[nH]ccc5c4)c3)CC2)=C(c2ccc(Cl)cc2)C1 [Venetoclax (ABT-199, GDC-0199)] | 79% and 81.2% | 76 | 0.58 | 6.31 | 1.63 | 7.23 | 1.25 | 10.2 |
| CN1C(=O)c2sccc2N(C)c2nc(Nc3ccc(S(N)(=O)=O)cc3)ncc21 | 14% and 30.1% | 63.4 | 22.4 | 25.9 | 5.5 | 3.55 | 8.63 | 10.6 |
